# From PubChem BioAssay AID1159580 (chemical genetic matrix, 2015)
# Out of some 5,500 compounds screened, about 2,000 (36%) were called active. About 18% were inconclusive and are not listed. This is one part of the list. Unmarked numbers belong to inactive results. Cut-off read from the data, not from the text of the source: active = normalized growth mostly below about 0.91 (no sharp cut-off); inconclusive = no clear call, values can overlap the other calls; inactive = mostly above about 0.92.
# Test: chemical genetic growth profiling, strain panel (AID 1159580);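 note: tested at 20 µM; growth read once vehicle control cultures reached saturation at 30 °C; 1 = growth at the plate median or of vehicle wells; lower values mean less growth of the strain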
# Conditions: growth OD
# [1] = S. cerevisiae deletion strains, locus YGR078C, strain PAC10, stronger effect = lower value
# [2] = S. cerevisiae deletion strains, locus YMR307W, strain GAS1, stronger effect = lower value
# [3] = S. cerevisiae deletion strains, locus YNL153C, strain GIM3, stronger effect = lower value
# [4] = S. cerevisiae deletion strains, locus YAL013W, strain DEP1, stronger effect = lower value
# [5] = S. cerevisiae deletion strains, locus YBR229C, strain ROT2, stronger effect = lower value
# [6] = S. cerevisiae deletion strains, locus YCL061C, strain MRC1, stronger effect = lower value
# [7] = S. cerevisiae deletion strains, locus YDL101C, strain DUN1, stronger effect = lower value
# [8] = S. cerevisiae deletion strains, locus YDL134C, strain PPH21, stronger effect = lower value
# [9] = S. cerevisiae deletion strains, locus YDR150W, strain NUM1, stronger effect = lower value
# [10] = S. cerevisiae deletion strains, locus YEL061C, strain CIN8, stronger effect = lower value
# [11] = S. cerevisiae deletion strains, locus YHR030C, strain SLT2, stronger effect = lower value
# [12] = S. cerevisiae deletion strains, locus YHR087W, strain rtc3, stronger effect = lower value
# [13] = S. cerevisiae deletion strains, locus YJL187C, strain SWE1, stronger effect = lower value
# [14] = S. cerevisiae deletion strains, locus YJR043C, strain POL32, stronger effect = lower value
# [15] = S. cerevisiae deletion strains, locus YJR075W, strain HOC1, stronger effect = lower value
# [16] = S. cerevisiae deletion strains, locus YLR039C, strain RIC1, stronger effect = lower value
# [17] = S. cerevisiae deletion strains, locus YLR058C, strain SHM2 (second series), stronger effect = lower value
# [18] = S. cerevisiae deletion strains, locus YLR085C, strain ARP6, stronger effect = lower value
# [19] = S. cerevisiae deletion strains, locus YLR262C, strain YPT6, stronger effect = lower value
# [20] = S. cerevisiae deletion strains, locus YML094W, strain GIM5, stronger effect = lower value
# [21] = S. cerevisiae deletion strains, locus YMR219W, strain ESC1, stronger effect = lower value
# [22] = S. cerevisiae deletion strains, locus YMR263W, strain SAP30, stronger effect = lower value
# [23] = S. cerevisiae deletion strains, locus YNL298W, strain CLA4 (second series), stronger effect = lower value
# [24] = S. cerevisiae deletion strains, locus YNL322C, strain KRE1, stronger effect = lower value
# [25] = S. cerevisiae deletion strains, locus YNR030W, strain Alg12, stronger effect = lower value
# [26] = S. cerevisiae deletion strains, locus YPL055C, strain LGE1, stronger effect = lower value
# [27] = S. cerevisiae deletion strains, locus YPL241C, strain CIN2, stronger effect = lower value
# [28] = S. cerevisiae deletion strains, locus YPR135W, strain CTF4, stronger effect = lower value
structure (smiles),measurement,setting,value
CNc1cc(NS(=O)(=O)c2ccc(N)cc2)nc(NC)n1,normalized growth,"S. cerevisiae deletion strains, locus YAL040C, strain CLN3, stronger effect = lower value",0.991
same,normalized growth,"S. cerevisiae deletion strains, locus YCL061C, strain MRC1 (second series), stronger effect = lower value",0.986
same,normalized growth,"S. cerevisiae deletion strains, locus YDR363W, strain ESC2, stronger effect = lower value",0.974
same,normalized growth,"S. cerevisiae deletion strains, locus YER002W, strain NOP16, stronger effect = lower value",0.98
same,normalized growth,[1],0.994
same,normalized growth,[2],1
same,normalized growth,[3],1.01
same,normalized growth,"S. cerevisiae deletion strains, locus YNL175C, strain NOP13, stronger effect = lower value",0.993
same,normalized growth,"S. cerevisiae deletion strains, locus YNL197C, strain WHI3, stronger effect = lower value",0.991
same,normalized growth,"S. cerevisiae deletion strains, locus YNL224C, strain SQS1, stronger effect = lower value",0.994
same,normalized growth,"S. cerevisiae deletion strains, locus YOR083W, strain WHI5 (second series), stronger effect = lower value",0.993
CC(C)(C)C(=O)Nc1ccc(F)cc1,normalized growth,[4],1
same,normalized growth,[5],1
same,normalized growth,[6],0.991
same,normalized growth,[7],0.994
same,normalized growth,[8],1.02
same,normalized growth,[9],0.985
same,normalized growth,[10],1.01
same,normalized growth,[1],0.999
same,normalized growth,[11],1.02
same,normalized growth,[12],1
same,normalized growth,[13],1.01
same,normalized growth,[14],1.01
same,normalized growth,[15],0.962
same,normalized growth,[16],1.07
same,normalized growth,[17],1.01
same,normalized growth,[18],1.05
same,normalized growth,[19],1.01
same,normalized growth,[20],1
same,normalized growth,[21],1
same,normalized growth,[22],1
same,normalized growth,[3],0.995
same,normalized growth,[23],1.04
same,normalized growth,[24],0.994
same,normalized growth,[25],1.02
same,normalized growth,"S. cerevisiae deletion strains, locus YOL006C, strain TOP1, stronger effect = lower value",1.01
same,normalized growth,[26],0.946
same,normalized growth,[27],1.01
same,normalized growth,[28],0.956
CCC(=O)Nc1cc(F)ccc1C,normalized growth,[4],0.999
same,normalized growth,[5],1
same,normalized growth,[7],1
same,normalized growth,[8],1
same,normalized growth,[9],0.968
same,normalized growth,[10],0.997
same,normalized growth,[1],1
same,normalized growth,[11],0.985
same,normalized growth,[12],1.01
same,normalized growth,[14],0.985
same,normalized growth,[15],1
same,normalized growth,"S. cerevisiae deletion strains, locus YKL190W, strain CNB1, stronger effect = lower value",1.01
same,normalized growth,[16],1.01
same,normalized growth,[17],1
same,normalized growth,[18],1.02
same,normalized growth,[19],1.01
same,normalized growth,[20],1.01
same,normalized growth,[21],0.997
same,normalized growth,[22],0.996
same,normalized growth,"S. cerevisiae deletion strains, locus YNL128W, strain TEP1, stronger effect = lower value",0.998
same,normalized growth,[3],0.987
same,normalized growth,[23],1.01
same,normalized growth,[24],0.997
same,normalized growth,[25],1.01
same,normalized growth,[26],1.09
same,normalized growth,[27],0.89
same,normalized growth,[28],0.987
same,normalized growth,"S. cerevisiae strains, strain wild type, stronger effect = lower value",1.01
CC(C)(C)c1ccc(NC(=O)Cc2cc(F)cc(F)c2)cc1,normalized growth,[4],0.993
same,normalized growth,[5],0.995
same,normalized growth,[6],0.97
same,normalized growth,[7],1.02
same,normalized growth,[9],0.902
same,normalized growth,[10],0.997
same,normalized growth,[1],0.979
same,normalized growth,[11],0.988
same,normalized growth,[12],0.984
same,normalized growth,[13],0.985
same,normalized growth,[14],1
same,normalized growth,[15],0.933
same,normalized growth,[16],0.939
same,normalized growth,[17],0.986
same,normalized growth,[18],1.26 [resistant] (active)
same,normalized growth,[19],0.941
same,normalized growth,[20],0.994
same,normalized growth,[21],0.988
same,normalized growth,[22],1
same,normalized growth,[2],1.05
same,normalized growth,[3],0.989
same,normalized growth,[23],0.97
same,normalized growth,[24],0.985
same,normalized growth,[25],0.985
same,normalized growth,[26],0.885
same,normalized growth,[27],0.949
same,normalized growth,[28],1
